Data on 28 compounds can be found in PubChem BioAssay AID602449 (Sanford-Burnham Center for Chemical Genomics, 2012).

Screen size: about 360,000 compounds; about 5,000 (1.4%) were called active.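 How the source made its calls: active means inhibition of 50% or more, scaled per plate between neutral and stimulator controls; inactive means the rest.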 The entries come from a sample that favours actives as a whole.

The experiment in a line: blockers of Ca2+-induced mitochondrial swelling – biochemical, isolated mouse mitochondria, absorbance, primary screen (AID 602449).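 Further: 0% = DMSO wells given calcium and 100% = 1 mM EGTA wells.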 To be noted: 30 min, at 10 µM, stronger effect = higher value.
As for `CC(C)N(C(=O)[C@H]1C[C@H](CC(=O)NC(C)(C)C)C(=O)N2CCc3c([nH]c4ccc(Cl)cc34)[C@]12C)C(C)C`, the inhibition is -1.7% (inactive).

In the case of `COc1ccc(/C=C/C(=O)Nc2ccc(C34CC5CC(CC(O)(C5)C3)C4)cc2)cc1OC`, the inhibition is -0.1% (inactive).

Consider `CN(C)C(=O)c1cc(Br)ccc1Cl`, for which the inhibition is 1.1% (inactive).

Consider `CC1(c2ccc3ccccc3c2)NC(=O)NC1=O` (stereo not drawn), for which the inhibition was 0.6% (inactive).

As to `O=C(CN1CCN(C(=O)c2ccco2)CC1)Nc1ccc(Cl)c(C(F)(F)F)c1`, the inhibition was -0.1% (inactive).

Turning to `Cc1ccccc1CNC(=O)CCC(=O)N1Cc2ccccc2Oc2ncccc21`, the inhibition was -0.6% (inactive).

Take `Cc1cc(C)cc(NC(=O)COC(=O)c2cc(C)oc2C)c1`: the inhibition was 0.5% (inactive).

Consider `CC(=O)NC(CC(=O)Nc1ccc(S(=O)(=O)N2CCOCC2)cc1)c1ccccc1` (stereo not drawn), for which the inhibition was -1.9% (inactive).

Regarding `O=C(Cc1ccc(Cl)c(Cl)c1)Nc1ccc(SC(F)F)cc1`, the inhibition was 82% (active).

As for `FC(F)Oc1ccc(NC(=S)NCc2ccco2)cc1Cl`, the inhibition is 86.1% (active).

As for `CCOC(=O)N1CCN(C(=O)C2CCN(c3ncnc4c3sc3cccc(F)c34)CC2)CC1`, the inhibition is 50% (active).

For `CSc1nccc(NC(=O)c2ccc(C(C)(C)C)cc2)n1`, the inhibition is 95.6% (active).

With `Cc1cccc(COc2ccccc2/C=N/Nc2ccc([N+](=O)[O-])cc2)c1`, the inhibition is 69.1% (active).

Regarding `Cc1cccc(C(=O)OC(C)CN2CCN(C)CC2)c1` (stereo not drawn), the inhibition is -1.6% (inactive).

Consider `CC(C)(C)c1cc(NC(=O)NN2CCOCC2)nn1-c1c(Cl)cc(Cl)cc1Cl`, for which the inhibition was -1.3% (inactive).

With `O=C(COC(=O)C1CC2C=CC1C2)Nc1ccccc1` (stereo not drawn), the inhibition is -0.1% (inactive).

Consider `Cc1cccc(NS(=O)(=O)c2ccc(C(=O)NCC(C)(C)N3CCOCC3)cc2)c1C`, for which the inhibition is 1.5% (inactive).

As for `Cc1ccc(-c2cc(C(=O)NCc3cn(C)nc3C)c3cc(Br)ccc3n2)cc1`, the inhibition is 1.7% (inactive).

As to `O=C(Nc1nnc(S(=O)(=O)N2CCOCC2)s1)c1cccc(Br)c1`, the inhibition is 4.6% (inactive).

Turning to `CCOc1ccc(NC(=O)c2ccc(NC(=O)COC(=O)c3ccc(NC(=O)CC#N)cc3)cc2)cc1`, the inhibition was 0.5% (inactive).

Consider `Cc1ccc(CS(=O)(=O)CCC(=O)NC2CC2)cc1`, for which the inhibition was -1.1% (inactive).

As for `CCOC(=O)c1sc2nc(C)nc(SCC(N)=O)c2c1C`, the inhibition is 0.2% (inactive).

Turning to `O=C(NCc1ccccc1Cl)NC(=O)c1csc([N+](=O)[O-])c1`, the inhibition is 1% (inactive).

Regarding `O=S(=O)(N1CCCCC1)N1CCNCC1`, the inhibition was 1.7% (inactive).

Consider `COCCn1c(SCC(=O)Nc2cc(OC)ccc2OC)nc2c(c1=O)SC(C)C2` (stereo not drawn), for which the inhibition was 1.2% (inactive).

With `CC1CCCCC12NC(=O)N(CC(=O)OCC(=O)NCc1ccc(F)cc1)C2=O` (stereo not drawn), the inhibition is -0.2% (inactive).

Consider `CC(=O)OC1CCC2C3CCC4=C(CC(F)C(=O)C4)C3CCC12C` (stereo not drawn), for which the inhibition was 1.6% (inactive).

Take `COc1cc(NS(=O)(=O)c2ccc(NC(C)=O)cc2)cc(OC)c1`: the inhibition was 54% (active).
